About 400 (5.1%) of roughly 7,900 compounds showed an effect of 50% or more. What follows is part of a selection rich in strong results, with near analogues and random picks from the rest.
target: Parkinson's disease protein 7 (PARK7/DJ1) (human, UniProt Q99497); test: primary screen, percent inhibition; read as competition with a fluorescent probe by fluorescence polarization; higher = more effect of the substance; settings: 100 µM
Method in brief: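 Fluorescence-polarization probe displacement (JYQ-107, 20 nM final, 2 h) after 2 h preincubation of PARK7 (0.2 μM final) with each fragment at 100 μM final. Read-out ex/em 480/520 nm; remaining activity derived from FP signal loss relative to reference controls.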

Parkinson's disease protein 7 (PARK7/DJ1), sequence (Q99497 whole entry, looked up, the tested form may be a part): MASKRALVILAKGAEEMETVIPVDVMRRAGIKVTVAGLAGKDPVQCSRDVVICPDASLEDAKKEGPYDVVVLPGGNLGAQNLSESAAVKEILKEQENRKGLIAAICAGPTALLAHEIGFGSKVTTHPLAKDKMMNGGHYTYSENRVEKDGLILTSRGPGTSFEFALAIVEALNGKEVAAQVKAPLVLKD

Row | SMILES | Inhibition %
1 | CS(=O)(=O)c1ccc(NC(=O)CCl)cc1 | 51.8%
2 | N#Cc1ccnc(S)c1 | 67%
3 | O=C(CCl)Nc1ccc(F)cc1Cl | 13.8%
4 | CC1Cc2ccccc2N1C(=O)CCl (centres unmarked) | 8.22%
5 | CC1(C)OB(c2ccc3ccoc3c2)OC1(C)C | 9.89%
6 | C=CC(=O)N1CCSC2(CCC2)CC1 | 10.9%
7 | CCn1c(C)cc(C(=O)CCl)c1C | 56%
8 | Cc1nc(SC2CC(C)OC2=O)nc(C)c1C (centres unmarked) | 3.23%
9 | CN(C(=O)CCl)C1CCCCC1 | 92.5%
10 | CN(C(=O)CCl)c1ccccc1 | 79.7%
11 | C=CC(=O)N1CCOC(C)(C(F)F)C1 (centres unmarked) | 7.7%
12 | CCC(C#N)NS(=O)(=O)c1ccc(S(=O)(=O)F)cc1 (centres unmarked) | 31.6%
13 | N#Cc1ncccc1O | 23.2%
14 | O=C(O)c1cccc(CS)c1 | 30.4%
15 | C=CC(=O)N1CCN(c2ccc(OC)cn2)CC1 | 5.59%
16 | Cc1cc(C)cc(OC(=O)N2CCOCC2)c1 | 6.2%
17 | N#Cc1cc(Cl)nc(C2CC2)n1 | 4.67%
18 | CCc1cc2c(=O)n(CCS(=O)(=O)F)cnc2s1 | 9.17%
19 | O=C(CCl)N(C1CC1)C1CCS(=O)(=O)C1 (centres unmarked) | 5.73%
20 | CC1(C)OB(c2ccc(N)c(F)c2)OC1(C)C | 1.59%
21 | O=C(CCl)Nc1cc(C(=O)O)cc(C(=O)O)c1 | 1.39%
22 | COc1cc(C=C(C#N)C(N)=O)ccc1OC(C)C | 4.85%
23 | Cc1cc(C)nc(S(=O)(=O)F)n1 | 55.9%
24 | CC1(C)OB(C2CNC2)OC1(C)C.O=C(O)C(F)(F)F | 11.6%
25 | C=CC(=O)NCc1ccc(C)s1 | 1.04%
26 | N#Cc1c(Cl)nc2sccn12 | 4.22%

Row | SMILES | Inhibition %
27 | CC1CCN(C(=O)CCl)c2ccccc2S1 (centres unmarked) | 6.09%
28 | CN(Cc1cccnc1)C(=O)n1ccnc1 | 10.8%
29 | O=C(CCl)Nc1cccc2cccc(C(=O)O)c12 | 11.2%
30 | CCC(CSC)Nc1ccc(C#N)nc1 (centres unmarked) | 11.4%
31 | CN(Cc1cc(Cl)cc(Cl)c1)C(=O)CCl | 32.4%
32 | Cc1cc(C(=O)Cn2cnc(C#N)n2)c(C)n1C1CC1 | 17.1%
33 | Cc1cc(C(=O)CCl)c(C)n1C | 72.1%
34 | CCN(Cc1ccc2c(c1)OCO2)C(=O)CCl | 9.14%
35 | CC(c1nc2ccccc2s1)N(C)C(=O)CCl (centres unmarked) | 97.3%
36 | Cc1csc(N(C(=O)CCl)c2ccccc2)n1 | 87.3%
37 | O=C(CCl)NCc1ccc(Cl)s1 | 15.9%
38 | C=CC(=O)NC1CCOC2(CCSC2)C1 (centres unmarked) | 6.26%
39 | O=C(CCl)Nc1ccc([N+](=O)[O-])cc1C(F)(F)F | 12.1%
40 | O=C(CCl)Nc1ccc(NC(=O)c2cccs2)cc1 | 28%
41 | CC1CC(N2CCc3sccc3C2)C(=O)O1 (centres unmarked) | 13.9%
42 | C=CC(=O)N1CC(=O)Nc2ccccc21 | 10%
43 | CC1CC(N2CCC(O)CC2)C(=O)O1 (centres unmarked) | 5.67%
44 | N#Cc1ccnc(C(F)(F)F)c1 | 14.9%
45 | O=C(CCl)NC1CCCCNC1=O (centres unmarked) | 13.7%
46 | O=C(NNS(=O)(=O)c1ccc(S(=O)(=O)F)cc1)C1CCC1 | 10.2%
47 | Cc1cc(S(N)(=O)=O)cc(NC(=O)CCl)c1C | 2.37%
48 | COc1ccc(Cl)cc1C(=O)NNC(=O)CCl | 29.8%
49 | O=C1OCCC1N1CCN(C(=O)c2cccc(F)c2)CC1 (centres unmarked) | 8.98%
50 | O=S(=O)(F)c1cccnc1 | 17.7%
51 | CCOc1cc(C)c(C(C)C)cc1S(=O)(=O)n1ccnc1 | 6.3%
52 | Cc1cc(C(=O)Cn2cnc(C#N)n2)c(C)[nH]1 | 7.96%

Row | SMILES | Inhibition %
53 | O=C(CN1CCSC1=O)Nc1ccc(Cl)c(Cl)c1 | 0.617%
54 | CC(C)Cn1c(N)c(C(=O)CCl)c(=O)n(C)c1=O | 6.06%
55 | O=C(CCl)Nc1cc2c(cc1[N+](=O)[O-])OCCCO2 | 3.15%
56 | C=CC(=O)NCC1CCCSC1 (centres unmarked) | 13.8%
57 | Cn1cc(NS(=O)(=O)c2cccc(S(=O)(=O)F)c2)ccc1=O | 103%
58 | C=CC(=O)N(C)CC(=O)Nc1cc(C)c(=O)n(C)c1 | 54.5%
59 | O=S(=O)(F)CCSc1nnc2sc3ccccc3n12 | 7.67%
60 | O=C(CCl)Nc1ccc(N2CCCC2=O)cc1 | 9.28%
61 | Cc1ccc(C=CC(=O)N2CC(=O)Nc3ccccc32)o1 | 15.2%
62 | Cc1cc(C(=O)CCl)c(C)n1-c1ccccn1 | 71.3%
63 | O=C(CCl)N1CCOC(c2ccc(F)cc2)C1 (centres unmarked) | 95.3%
64 | O=c1[nH]c(=O)n(CCC2OCCO2)cc1Cl | 5.36%
65 | Cc1cc(C=C(C#N)C(N)=O)c(C)n1C1CC1 | 2.13%
66 | C=CC(=O)N(C)CC(=O)N1CCOCC1 | 16.7%
67 | CN(Cc1ccccc1Cl)C(=O)n1ccnc1 | 2.68%
68 | O=C(O)c1ccnnc1S | 83.3%
69 | O=C(CCl)Nc1ccc(SC(F)F)cc1 | 100%
70 | Cc1cc2ncn(CC3CO3)c2cc1C (centres unmarked) | 20.8%
71 | C=CC(=O)Nc1cccc(C(=O)O)c1 | 4.88%
72 | Nc1ccc(S(=O)(=O)F)c(F)c1 | 12.3%
73 | Cc1ccc(C=CS(=O)(=O)NCCC(=O)O)cc1 | 5.97%
74 | CC1(C)OB(c2cccc(OCCCN3CCCC3)c2)OC1(C)C | 1.19%
75 | CCCc1cc(NC(=O)CCl)n(-c2ccccc2)n1 | 31.6%
76 | COc1ccc(S(=O)(=O)N(C)C)cc1NC(=O)CCl | 20.4%
77 | O=C(CCl)NCc1ccc(-c2ccc(Cl)cc2)o1 | 18.1%
78 | CC(=O)c1ccc(NC(=O)CCl)cc1 | 45.4%

Row | SMILES | Inhibition %
79 | Cn1cc(C(C)(C)C(=O)Nc2cccc(S(=O)(=O)F)c2)cn1 | 88.2%
80 | CC1(C)OB(c2ccnc3c(O)cccc23)OC1(C)C | 22.4%
81 | Cc1occc1-c1nnc(SC2CCOC2=O)n1C (centres unmarked) | 12.4%
82 | O=C1OCCC1Sc1ccc2ccccc2n1 (centres unmarked) | -0.865%
83 | Cc1ccc(S(=O)(=O)F)c2c1NCCC2 | 4.21%
84 | Cn1cc(C=C(C#N)C(=O)NCCc2ccccc2)cn1 | 9.69%
85 | CCOc1cc(S(=O)(=O)n2ccc(C)n2)ccc1Cl | 2.71%
86 | COCCn1c(C)cc(C(=O)CCl)c1C | 49.1%
87 | O=C(O)c1coc(C(=O)CCl)c1 | 96.1%
88 | O=C(CCl)N1CCN(c2ncccn2)CC1 | 91.6%
89 | O=C(O)c1ccc(S(=O)(=O)F)cc1 | 49.1%
90 | Cc1nc(C(C)(C)C)nc(S)c1C(=O)O | 1.97%
91 | OB(O)C1=CCN(Cc2cc3n(n2)CCC3)CC1 | 33.1%
92 | C=CC(=O)NCCC1CCCCO1 (centres unmarked) | 2.29%
93 | C=CC(=O)N1CCN(CC(C)C)C(=O)C1 | 0.18%
94 | O=C(O)Cc1ccc(S(=O)(=O)F)cc1 | 89.7%
95 | COc1cccc(CNC(=O)n2ccnc2)c1 | 95.1%
96 | O=C(CCl)N1CCC(Cc2ccccc2)CC1 | 31.1%
97 | COc1ccc(CS(=O)(=O)F)cc1 | 88.4%
98 | O=C(CCl)Nc1ccc(S(=O)(=O)N2CCCCC2)cc1 | 92.7%
99 | Cc1ccc(C(=O)CCl)s1 | 28.1%
100 | C=CC(=O)N1CCc2cc(F)ccc2C1 | 10.6%
101 | CN(Cc1ccc(Cl)c(Cl)c1)C(=O)CCl | 43.3%
102 | N#Cc1ncn(CCOc2ccccc2Cl)n1 | 8.15%
103 | CC(CC#N)Sc1ccccc1NC(=O)CCl (centres unmarked) | 10.5%
104 | CCN(Cc1ccc(OC)c(F)c1)C(=O)CCl | 10%

Row | SMILES | Inhibition %
105 | CC(=O)NCc1ccc(S(=O)(=O)NC(=O)CCl)cc1 | 3.06%
106 | O=C(CCl)NCCc1ccc(F)cc1 | 26.6%
107 | O=C(CCl)c1cn(-c2ccc(F)cc2)nn1 | 5.02%
108 | CN(CC(=O)Nc1ccccc1C(F)(F)F)C(=O)CCl | 17.5%
109 | Cc1nc(S)c(C#N)c(C)c1C | 3.15%
110 | C=CC(=O)N1CCCC(C(=O)Nc2nc(C)cs2)C1 (centres unmarked) | 5.32%
111 | O=S1(=O)CCCC(CCl)C1 (centres unmarked) | -4.37%
112 | O=C(CCl)Nc1ccc(Cl)c(F)c1 | 36.8%
113 | COCc1n[nH]c(=O)o1 | 2.07%
114 | CN(C)c1nccc(CNCc2ccc(B(O)O)cc2)n1 | -0.514%
115 | Cc1ccccc1CCNC(=O)CCl | 8.29%
116 | Cc1nn(C)c(Cl)c1C=CC(=O)N1CCC(C(=O)O)C1.Cl (centres unmarked) | 7.34%
117 | CC1(C)OB(c2cc3ccccc3cc2Br)OC1(C)C | 11.9%
118 | Cc1ccc(NC(=O)C(C#N)=Cc2cn(C)cn2)c(C)c1 | 10.3%
119 | Cc1cccc(OCCNC(=O)n2ccnc2)c1 | 92.6%
120 | Cc1nn(C)c(Cl)c1Cn1c(-c2ccccc2)noc1=O | 3.8%
121 | Nc1ccccc1S(=O)(=O)F | 44.7%
122 | O=C(CCl)NC(=O)Nc1ccccc1 | 28.5%
123 | O=C(CCl)c1c[nH]c2ccccc12 | 37.9%
124 | C=CC(=O)NC1CCC2(CC1)CC2(F)F (centres unmarked) | 3.45%
125 | CC1(C)OB(c2cccc(OC(F)F)c2)OC1(C)C | 3.49%
126 | COC1CCN(c2nc(C#N)ccc2C)CC1 | 71.3%
127 | N#CC(=Cc1ccco1)C(=O)Nc1nnc(C(F)F)s1 | 4.49%
128 | Cc1ccc(Cl)c(OCC2CO2)c1 (centres unmarked) | 7.81%

— paper PMC9574860, “Chemical Toolkit for PARK7: Potent, Selective, and High-Throughput” (Journal of Medicinal Chemistry, 2022)
